# Source: PubChem (National Center for Advancing Translational Sciences (NCATS))
# PTHR1 agonist: activates the human parathyroid hormone receptor PTHR1. Q03431. HEK293 GP2 PTHR1 cells, GloSensor cAMP luminescence, 1 h. Potency, µM (top dose mostly 115 µM), actives largely listed as activators. 410,000 tested, 0.075% active; note: nearly all actives have a fitted effect of over 55% in size
#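 HEK-293-derived GP2 cells expressing PTHR1 and a GloSensor cAMP reporter, 3,000/well, plated overnight, given luciferin plus IBMX (each 0.5 mM as added) for 1 h at 37 °C, then compound for 1 h at 37 °C. Luminescence was read after 15 min at room temperature.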
# D3 ag: D3 dopamine receptor (human) agonism; P35462; D3R DiscoveRx beta-arrestin cells, luminescence, 90 min; max activation, %; 410,000 tested, 0.58% active; AID 652048; in the data active = max activation above about 30%
#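 Agonist mode: compounds and dopamine controls were applied to plated cells for 90 min at 37 degrees C after an overnight attachment at 1500 cells/well. Luminescent read-out followed 30 - 60 minutes at room temperature with DiscoveRx detection reagent.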
# Integrin act MD: activates integrin-mediated alleviation for muscular dystrophy. 350,000 tested, 0.064% active. alpha7betagal myoblasts, beta-gal FDG fluorescence, 48 h. Potency, µM (top dose mostly 38.3 µM), most hits filed as activators. AID 624291; note: nearly all actives have a fitted effect of over 60% in size
#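 Alpha7betagal+/- myoblasts (passage 13) were plated 16-24 hr, then exposed to compounds (1:260 dilution of DMSO stock) for 48 hours at 37C. After MPER lysis, β-galactosidase reporter activity was read as FDG fluorescence (ex 480/em 540) after 30 minutes.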
# MBNL1 CUG block: blocks human MBNL1 binding to CUG repeat RNA. TR-FRET MBNL1-His/biotin-(CUG)12 binding, 665/545 ratio. Potency, µM (top dose mostly 57.5 µM), usual class: inhibitors. 280,000 tested, 0.036% active; active = well fitted inhibition curve with a large enough effect in the signal ratio, with a control signal flat, not every such curve was filed as active; inconclusive = small, poorly fitted or top-dose-only effect, or effect the other way, or a change in a side signal; inactive = no such curve, though single readings can be large or run the other way; the % refers to the signal ratio
#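 TR-FRET readout: Ex 340 nm, 665/545 nm emission ratio, normalized to buffer-only (basal) and MBNL1-(CUG)12 controls. Complex of MBNL1-His with Biotin-(CUG)12, compounds 92 nM–58 uM, incubated 60 min at room temperature.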
# D3 antag: D3 dopamine receptor (human) antagonism; P35462; D3R cells, DiscoveRx beta-arrestin luminescence, antagonist mode; active compounds read low; max response, negative = inhibition, %; 360,000 tested, 2.5% active; in the data active = max response below about -50%; inconclusive = no clear call, values can overlap the other calls
#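 Cells plated overnight at 1500 cells/well, then exposed to library compounds with dopamine controls for 90 minutes at 37 degrees C. DiscoveRx reagent added for 30–60 minutes at room temperature; luminescence read, quantitative HTS format.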
# CBFb-RUNX1 inh: CBF-beta/RUNX1 interaction disruption; 230,000 tested, under 10 active; AlphaScreen CBFb-His/RUNX1-biotin binding, biochemical; Q01196+Q13951; Potency, µM (top dose mostly 59.8 µM), actives largely listed as inhibitors
# Target sequence (Q01196 whole entry, looked up): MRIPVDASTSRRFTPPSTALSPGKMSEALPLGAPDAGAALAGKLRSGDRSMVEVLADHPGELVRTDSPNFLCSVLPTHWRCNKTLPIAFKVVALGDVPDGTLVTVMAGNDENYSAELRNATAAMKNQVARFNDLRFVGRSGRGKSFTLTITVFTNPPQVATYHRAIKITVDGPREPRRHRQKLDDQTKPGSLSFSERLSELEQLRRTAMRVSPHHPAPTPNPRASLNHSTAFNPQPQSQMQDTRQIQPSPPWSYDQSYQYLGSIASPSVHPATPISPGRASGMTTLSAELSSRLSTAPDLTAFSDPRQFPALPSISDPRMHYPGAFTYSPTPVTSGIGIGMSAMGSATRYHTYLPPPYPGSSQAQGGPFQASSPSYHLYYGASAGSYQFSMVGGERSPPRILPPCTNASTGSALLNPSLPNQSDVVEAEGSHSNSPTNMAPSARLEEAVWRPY
# Target sequence (Q13951 whole entry, looked up): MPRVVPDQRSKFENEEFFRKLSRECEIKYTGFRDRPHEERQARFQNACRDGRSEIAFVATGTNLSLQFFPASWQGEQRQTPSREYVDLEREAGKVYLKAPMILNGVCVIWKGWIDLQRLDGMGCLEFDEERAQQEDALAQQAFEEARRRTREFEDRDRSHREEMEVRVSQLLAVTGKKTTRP
#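 CBFb-His/RUNX1-biotin, 30 nM each, preincubated 20 min RT; compound 15 min RT; Ni + streptavidin beads 50 ng each, 90 min RT; AlphaScreen read.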
# Hits are given with their value; i = inactive; ? = inconclusive; nt = not tested or not shown; [ ] = dose if it differs, or a comment. Most compounds without a hit are left out; they make up all but 2.8% or so of the library. Unless noted, calls come from the whole dose curve; as a rule, active = well fitted curve in the direction sought with a large enough effect; inconclusive = small, poorly fitted or top-dose-only effect, or another doubt; inactive = no such curve, though single readings can be large; an effect the other way counts as inactive or inconclusive.
SMILES,PTHR1 agonist,D3 ag,Integrin act MD,MBNL1 CUG block,D3 antag,CBFb-RUNX1 inh
CC(=O)Oc1ccc(C(=O)Nc2cccc(NC(=O)c3ccco3)c2)cc1,i,i,i,i,-76,nt
COc1ccc(/C=N/N2CCN(Cc3ccc(C)cc3)CC2)cc1Br,i,i,i,i,-91.7,nt
COCCCNC(=O)c1c(NC(=O)Cc2coc3cc(C)ccc23)sc2c1CCCC2,i,i,nt,nt,nt,nt
COc1ccccc1/C=C/CN1CCN(Cc2ccc(F)cc2)C(CCO)C1 (stereo not drawn),i,i,i,i,-82,i
COc1ccc(C(C)(NC(C)=O)c2nc(-c3cncnc3)cs2)cc1 (stereo not drawn),i,i,nt,nt,i,nt
O=C(c1ccc(C(=O)N2CCCc3ccccc32)s1)N1CCCc2ccccc21,i,i,i,i,i,i
CCN1CCN(c2cc(C)nc(-c3ccccc3O)n2)CC1,i,i,i,nt,i,i
CCS(=O)(=O)Nc1cc(OC)c(OC)cc1Cc1nccc2cc(OC)c(OC)cc12,i,i,i,i,i,i
CC(C)[C@H](NC(=O)[C@@H]1Cc2c([nH]c3ccccc23)C2c3ccccc3C(=O)N21)C(=O)N1CCC[C@@H]1C(=O)O (stereo partly drawn),i,40,i,i,i,nt
O=C1c2ccccc2NC(c2ccc3c(c2)OCCO3)N1c1ccc2c(c1)OCCO2 (stereo not drawn),i,i,i,i,i,i
CC1(C)CN=C(N(C(=O)Nc2ccccc2)c2ccccc2F)S1,i,31,i,i,i,i
O=C(NCCCN1CCN(c2ccccc2F)CC1)C1CCN(S(=O)(=O)c2cccs2)CC1,i,i,i,i,?,i
CCOc1cc(CN2CCN(c3ccc(C(C)=O)cc3)CC2)ccc1OC,i,i,i,i,i,i
O=C(N1CCN(Cc2ccc3c(c2)OCO3)CC1)C12CC3CC(CC(C3)C1)C2,i,i,?,i,-64.2,i
CCN(CC)c1ccc(NC(=O)C2CCN(c3nnc(-n4cccc4)s3)CC2)c(C)c1,i,i,nt,nt,nt,nt
Cn1c(=O)c([N+](=O)[O-])c(Cl)c2ccccc21,i,i,i,i,-84.8,i
COc1ccnc(Oc2ccccc2)c1C(=O)N/C=N/OCc1ccc(F)cc1Cl,?,46.4,i,i,i,i
COc1cccc(N2CCN(CC(=O)Nc3ccccc3C(=O)NCCc3ccccc3)CC2)c1,i,34,i,nt,i,nt
COc1cccc(NS(=O)(=O)c2ccc(S(=O)(=O)N3CCOCC3)cc2)c1,i,40,i,i,i,i
CCN(CC)CCCNc1oc(-c2ccc(OC)c(OC)c2)nc1C#N,i,i,i,i,i,i
NCCNC(=O)c1ncsc1-c1cccc(F)c1,i,i,nt,nt,-52.4,i
CC(C)[C@H](NC(=O)N1CC(=O)Nc2ccccc21)C(=O)N1CCC[C@H]1C(=O)O,?,i,i,i,i,nt
Oc1ccccc1/C=N/Nc1nccnc1Cl,i,i,i,i,i,nt
C[C@@H](NC(=O)c1nc[nH]c1C(=O)OCc1ccccc1)c1ccccc1,i,i,i,nt,i,nt
CC(=O)Nc1c(O)nc(SCc2ccccc2C#N)[nH]c1=O,i,i,i,nt,-51,i
SMILES,PTHR1 agonist,D3 ag,Integrin act MD,MBNL1 CUG block,D3 antag,CBFb-RUNX1 inh
COC(=O)c1cc(CN2CCN(c3ccccc3)CC2)ccc1O,i,i,i,i,-56,nt
O=C(NCCCN1CCN(c2cccc(Cl)c2)CC1)c1nc(-c2ccncc2)no1,i,i,i,i,-63.6,i
Cc1ccc(-c2ccc(/C=C(\C#N)C(=O)Nc3cc(C)nn3-c3ccccc3)o2)cc1,nt,nt,nt,i,nt,i
O=C(O)c1cccc(N2C(=O)/C(=C/c3ccc(SCc4ccc(Cl)cc4)o3)SC2=S)c1,i,i,i,i,-59,?
CC(=O)Cc1nnn(-c2cc(C)on2)n1,nt,nt,nt,i,nt,i
c1ccc2c(c1)Cc1cc3cc4c(cc3nc1-2)OCO4,nt,nt,nt,nt,nt,i
Nn1c(SCC(=O)Nc2ccccc2F)nnc1C1CCCCC1,i,i,i,i,i,nt
O=C(NCC1CCCO1)c1ccc(COc2ccccc2Br)cc1 (stereo not drawn),i,i,i,i[11.5 µM],i,?
Cc1cc(N2CCCC2)ccc1/C=C1\NC(=S)N(C)C1=O,i,i,i,?,i,?
S=C(NCc1ccco1)NCC(c1ccco1)N1CCCCC1 (stereo not drawn),i,i,i,i,-66,i
COc1ccc(C(=O)OCC(=O)N2CCN(S(=O)(=O)c3ccc(C)cc3)CC2)cc1[N+](=O)[O-],i,i,i,nt,i,nt
COc1ccc(C2=NN(C(C#N)c3ccc(OC)cc3)C(c3ccccc3)C2)cc1 (stereo not drawn),i,i,i,i,i,i
CCOC(=O)c1c(-c2ccc(C)cc2)csc1NC(=O)c1cc(=O)c2cc(C)c(C)cc2o1,i,i,nt,nt,nt,nt
O=C(c1ccccc1)c1ccc(OCC(O)CN2CCCCC2)cc1 (stereo not drawn),i,i,i,i,-66.6,i
O=C(COC(=O)c1ccc([N+](=O)[O-])o1)Nc1ccc2c(c1)OCO2,i,i,i,nt,i,nt
COc1ccc(/C=C2/SC(=S)N(c3ccc(S(=O)(=O)Nc4nccs4)cc3)C2=O)cc1,i,i,i,i,-54.4,?
S=c1[nH]nc(-c2cc(-c3ccccc3)n[nH]2)n1/N=C/c1ccccc1,i,i,i,i,i,i
CC1(C)Oc2ccc(C(=O)NC3CCCC3)cc2N(CC(=O)NC2CCCC2)C1=O,i,i,i,i,-76,i
CCC(=O)N1CCc2cc(S(=O)(=O)NCCN3CCCCC3CC)ccc21 (stereo not drawn),i,i,i,i,-59.3,i
O=C(NCc1ccccc1CN1CCCC1)c1ccc(S(=O)(=O)Nc2ccccc2)cc1,i,i,i,nt,-59,nt
CC1CCCCC1Nc1nc2ccc(Cl)cc2n2cnnc12 (stereo not drawn),i,35,i,i,i,nt
COc1cc(/C=N/NC(=O)c2cc(-c3cccn3C)n[nH]2)cc(OC)c1OC,i,i,i,i,i,i
c1ccc(CNc2c(-c3cccc(SC4CCCCC4)c3)nc3ccccn23)cc1,i,43,i,nt,i,nt
COc1ccc(C(=O)N2CCc3cc4c(cc3C2C)OCCCO4)cc1 (stereo not drawn),i,44.1,i,i,i,nt
CCN1CCN(C(=S)c2ccc(SC)cc2)CC1,i,i,i,i,-85.4,i
CCCCn1c(=O)[nH]c(=O)c2c1nc(Cn1ncc(Cl)c(Cl)c1=O)n2CCC,i,i,i,i,-64,nt
CCN1CCC(C(=O)NC(c2ccc(F)cc2)c2ncccc2C)CC1 (stereo not drawn),i,i,nt,nt,?,nt
